# From paper PMC4336329 (PLoS ONE, 2015)
# The campaign covered roughly 310,000 compounds. About 14,000 (4.5%) showed an effect of 50% or more. Effects have a minus sign here. The full list was thinned out, with strong results kept by preference.
# Target: human ether-à-go-go-related gene (hERG) potassium channel (human, UniProt Q12809)
# Experiment: primary screen, population patch clamp on CHO cells stably expressing hERG; higher = less effect of the substance
# 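Note: peak tail current of the secondary pulse compared with the same well before compound.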
# Chain of human ether-à-go-go-related gene (hERG) potassium channel (Q12809 whole entry, looked up): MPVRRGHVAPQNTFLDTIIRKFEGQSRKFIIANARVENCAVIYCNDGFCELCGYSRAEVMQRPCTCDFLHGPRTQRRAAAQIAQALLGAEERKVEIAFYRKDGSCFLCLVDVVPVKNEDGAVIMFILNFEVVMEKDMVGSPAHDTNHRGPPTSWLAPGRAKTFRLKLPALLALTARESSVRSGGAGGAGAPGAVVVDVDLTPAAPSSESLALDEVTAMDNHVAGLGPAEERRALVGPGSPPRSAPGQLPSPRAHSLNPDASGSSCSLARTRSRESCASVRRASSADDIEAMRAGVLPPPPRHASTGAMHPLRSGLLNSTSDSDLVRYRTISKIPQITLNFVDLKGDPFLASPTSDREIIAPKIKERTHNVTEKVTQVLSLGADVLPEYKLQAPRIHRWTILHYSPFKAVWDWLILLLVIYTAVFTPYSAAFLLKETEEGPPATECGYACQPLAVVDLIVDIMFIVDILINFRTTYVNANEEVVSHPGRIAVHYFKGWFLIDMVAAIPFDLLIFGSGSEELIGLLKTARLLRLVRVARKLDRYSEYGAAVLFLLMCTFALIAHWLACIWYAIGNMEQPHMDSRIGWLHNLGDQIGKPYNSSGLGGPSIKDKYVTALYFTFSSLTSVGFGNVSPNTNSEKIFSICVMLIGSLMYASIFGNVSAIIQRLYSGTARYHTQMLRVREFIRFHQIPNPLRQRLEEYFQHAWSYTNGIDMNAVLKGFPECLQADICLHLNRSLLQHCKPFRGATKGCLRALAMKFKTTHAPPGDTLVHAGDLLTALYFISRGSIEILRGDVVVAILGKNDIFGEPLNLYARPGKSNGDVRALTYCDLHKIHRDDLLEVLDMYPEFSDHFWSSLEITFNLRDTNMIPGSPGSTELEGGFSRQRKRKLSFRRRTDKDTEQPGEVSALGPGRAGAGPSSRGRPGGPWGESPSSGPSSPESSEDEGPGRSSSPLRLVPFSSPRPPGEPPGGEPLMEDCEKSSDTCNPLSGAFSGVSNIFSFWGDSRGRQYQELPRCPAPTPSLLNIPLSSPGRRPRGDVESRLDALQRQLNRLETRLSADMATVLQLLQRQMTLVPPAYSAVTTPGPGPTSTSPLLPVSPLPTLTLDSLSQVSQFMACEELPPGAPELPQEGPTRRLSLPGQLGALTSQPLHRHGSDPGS
row,Compound,"hERG current change (%, negative = inhibition) at 10uM [%]"
1,Cc1ccc2c(c1)nnn2C1CCN(CC(=O)Nc2ccc(F)cc2)CC1,-65.4
2,COc1cccc(C(=O)C2CCCN(Cc3c(C)n(C)n(-c4ccccc4)c3=O)C2)c1 (centres unmarked),-21.2
3,CCC1=NN2C(=N)/C(=C/c3cc(C)n(-c4ccccc4)c3C)C(=O)N=C2S1,16.2
4,Cc1cccc(-c2ncc(CN3CCN(C4CCCC4)C(CCO)C3)cn2)c1 (centres unmarked),-46.7
5,CCOC(=O)N1CCC(NCCNC(=O)c2ccc(F)cc2)CC1.Cl,-25.2
6,Cc1cccc(Nc2nc3c(s2)CCCC3)c1,-8.11
7,O=C(CNC(=O)c1ccccc1Cl)OC1CCOC1=O (centres unmarked),13.5
8,Cc1ccccc1CC1CCN(CCCNC(=O)Nc2ccccc2)CC1,-68.5
9,O=C(c1ccc2nc[nH]c2c1)N1CCN(c2ncc(C(F)(F)F)cc2Cl)CC1,-53.6
10,COCCn1c(SCc2nnc(-c3ccc(OC)c(OC)c3)o2)nnc1-c1ccncc1,1.42
11,O=c1nc(N2CCOCC2)ccn1-c1nc(-c2ccccc2)oc1-c1ccccc1,-9.71
12,CN(C)S(=O)(=O)N1CCC(CO)(CCc2ccccc2)CC1,-8.86
13,CC(NC(=O)CN1CCN(c2cccc(Cl)c2)CC1)c1ccccc1 (centres unmarked),4.34
14,Nc1c(Cl)cc(C(=O)c2c3ccccc3[n+]([O-])n2CCC[NH3+])cc1Cl.[Cl-],-20.9
15,Cc1ccccc1OCC(=O)Nc1ccc2c(c1)OCO2,-7.9
16,COc1ccc(C(=O)N/N=C/c2ccc(OC)c(COc3ccc(F)cc3)c2)cc1,-35.2
17,CCOc1cc(/C=C2\SC(=N)N(c3nonc3N)C2=O)ccc1OCC(N)=O,7.01
18,CCN(CC)CCn1c(=N)n(CC(O)c2ccco2)c2ccccc21.Cl (centres unmarked),-73.2
19,O=C(CN1CCN(S(=O)(=O)c2ccccc2)CC1)Nc1ccc([N+](=O)[O-])cc1,-73.4
20,CC1CCN(CCc2nc3cc(NC(=O)NC4CCCCC4)ccc3n2C)CC1,-15.1
21,Cc1ccc(OCC(=O)N2CCc3ccccc3C2)c(C)c1,-16.1
22,COc1cc(-c2nnc(COC(=O)c3ccc(C)o3)o2)cc(OC)c1OC,7.46
23,COc1cc(CNC2CCCC2)cc(Br)c1OCC(=O)Nc1ccccc1C,-1.01
24,COc1cc(OC)cc(C(=O)N2CCC(C(=O)Nc3ccc4c(c3)OCCO4)CC2)c1,2.48

row,Compound,"hERG current change (%, negative = inhibition) at 10uM [%]"
1,CCc1ccc2[nH]c(=O)c(CN(CCCN3CCOCC3)C(=O)Nc3ccc(F)cc3)cc2c1,-68.1
2,CC1CN(Cc2ccccc2)c2nc3c(c(=O)n(C)c(=O)n3C)n2C1 (centres unmarked),-36.1
3,CSc1nc(NCCCN(C)C)c2c3c(sc2n1)CN(C)CC3,1.56
4,Cc1oc(-c2cccs2)nc1CSCC(=O)NC1CC1,-3.82
5,COc1cc(OC)c(OC)cc1CNCCc1ccc2c(c1)OCO2.O=C(O)C(=O)O,-8.77
6,O=C(CN1CCN(c2ccccc2O)CC1)NC(c1ccccc1)c1ccccc1,-22.7
7,O=C(CN1CCN(Cc2ccccc2Cl)CC1)N/N=C/c1ccco1,-21.8
8,O=C(NCc1cccnc1)c1ccc(-c2cc3ccccc3oc2=O)cc1,4.65
9,CCC(CC)C(=O)Nc1cc([N+](=O)[O-])ccc1F,-2.25
10,CC(=O)N(C)c1ccc(NC(=O)N2CCOCC2)cc1,4.94
11,CSc1sc(-c2nnc(SCC(=O)Nc3ccc(Cl)cc3)n2C)c2c1C=CCC2,10.5
12,CCC1(c2ccccc2)NC(=O)N(CC(=O)Nc2ccccc2C(=O)NC2CC2)C1=O (centres unmarked),-7.31
13,CCOCCCNC(=O)c1ccc(OC)c(OC2CCN(C(C)C)CC2)c1,10.7
14,O=C(CSc1cn(CCNC(=O)c2ccccc2)c2ccccc12)NCC1CCCO1 (centres unmarked),-10.9
15,Cc1ccc(Cl)cc1NC(=O)CN1CCN(S(=O)(=O)N2CCOCC2)CC1,-64.3
16,O=C(Cc1ccccc1F)OCC(=O)N1CCN(C(=O)c2ccco2)CC1,-22.6
17,O=C(NC1CCOC1)c1cc(COc2cccc(C(F)(F)F)c2)on1 (centres unmarked),2.06
18,CCCc1nc(N2CCCC2)c(C#N)c2c1CCCC2,4.06
19,CCOc1ccc(N=C2Sc3nc4ccc(C)cc4cc3CN2CCOC)cc1,41.4
20,CCOC(=O)c1ccc(Cl)c(NC(=O)c2ccc(-c3ccccc3)cc2)c1,1.02
21,CC(=O)c1cccc(NC(=O)CCn2c(=S)oc3ccccc32)c1,9.8
22,COc1ccccc1C(=O)Nc1ccnn1C1CCN(C2CCSCC2)CC1,-70.9
23,COc1cccc(Nc2cc(C)nc3nc(C)nn23)c1,-12.8
